In the supplement of paper PMC13094657:
± gives the standard deviation of the averaged measurements.

Assays:
MDA-MB-231 [1] = test: cell viability relative to vehicle unstimulated control (fraction); higher = more viable cells; conditions: pre-treatment time: 18 h then 24 h IFNg/TNF
MDA-MB-231 [2] = test: kynurenine production, fold change vs DMSO IFNg/TNF control; higher = more kynurenine produced (less inhibition); conditions: pre-treatment time: 18 h then 24 h IFNg/TNF
Outline: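 Fold change over cytokine-stimulated vehicle wells on the same plate is the measure used for kynurenine production, averaged across duplicate plates in the first screening round. MDA-MB-231 cells, seeded 24 h beforehand at 7 × 10^4/well in 96-well plates, were pre-treated 18 h with each natural product in 0.1% DMSO and stimulated 24 h at 37°C with IFNγ (1 U/ml) and TNF (6.25 ng/ml). Supernatants were read at 492 nm following trichloroacetic acid and p-dimethylaminobenzaldehyde treatment, against 0–100 μM standards.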
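Wherever cell viability relative to vehicle unstimulated control is given: viability of the cells left after supernatant collection, read with Deep Blue dye added for 4 h, as absorbance at 570 nm minus 600 nm.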

Compound	cell viability (MDA-MB-231 [1])	kynurenine production (MDA-MB-231 [2])
CC(=O)c1c[nH]c2ccccc12 [3-acetylindol] (compound dose: 10 uM)	0.955 ± 0.15	1.11 ± 0.14
C[C@@]12C[C@@]3(O)O[C@@H](O1)[C@]1(COC(=O)c4ccccc4)[C@H]3C[C@@]12O[C@@H]1O[C@H](CO)[C@@H](O)[C@H](O)[C@H]1O [Paeoniflorin] (compound dose: 10 uM)	1.03 ± 0.16	1.34 ± 0.27
O=C(OCC1=C[C@@H](O)[C@@H]2C=CO[C@@H](O[C@@H]3O[C@H](CO)[C@@H](O)[C@H](O)[C@H]3O)[C@H]12)c1ccc(O)cc1 [Agnuside] (compound dose: 10 uM)	1.08 ± 0.039	0.864 ± 0.17
C=C(C)[C@@H]1CC=C(C)C(=O)C1 [L(-)-carvone] (compound dose: 10 uM)	0.965 ± 0.069	0.974 ± 0.049
C=C1CC[C@@H]2[C@](C)(COC(=O)CCC(=O)O)[C@H](OC(=O)CCC(=O)O)CC[C@@]2(C)[C@@H]1/C=C/C1=CCOC1=O [Kalii Dehydrographolidi Succinas] (compound dose: 2 uM)	1.08 ± 0.13	1.2675 ± 0.00049
COC(=O)[C@H]1[C@H]2C[C@@H]3c4[nH]c5cc(OC)ccc5c4CCN3C[C@H]2C[C@@H](OC(=O)c2cc(OC)c(OC)c(OC)c2)[C@@H]1OC [Reserpine] (compound dose: 10 uM)	0.954 ± 0.028	1.02 ± 0.067
C=C1C[C@@]23CC[C@H]4[C@@](C)(CCC[C@@]4(C)C(=O)O)[C@@H]2CC[C@]1(O)C3 [Steviol] (compound dose: 10 uM)	1.1 ± 0.014	0.964 ± 0.38
